Assay results published in PubChem BioAssay (NCI).
This is part of a sample that, as a whole, favours compounds with a hit. Of some 83,000 tested, about 20% had one in any assay.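 For each line, cells grew in 96-well plates with the test compound present at a single concentration for 48 hours.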 Values without a mark were called inactive. Calls of active or inactive are those of the source. How the source made its calls: active means growth percent below 10; inactive means the rest.

tested on: RXF 393 renal; assay: NCI-60 one-dose screen, 48 h (100 = growth as untreated, 0 = no growth, -100 = all killed); conditions: 10 µM unless noted

Q: Which growth does the source give for CC(=O)Oc1ccc(CCN2C(=O)CSC2=S)cc1 here?
A: Its growth is 69.8%.

Q: How did the growth turn out when COc1cc(/C=N/n2cnc3oc(-c4ccccc4)cc3c2=N)cc(CN2CCOCC2)c1O was run?
A: Its growth is -18.4% (active).

Q: Which growth does the source give for CCOC(=O)/C=c1\sc2n(c1=O)C1C(NN=2)N(CC)C(=O)N1CC (stereo not drawn) here?
A: The growth was 70.2%.

Q: How did the growth turn out when CN(C)c1ccc(/C=N/Nc2nc(N/N=C/c3ccc(N(C)C)cc3)nc(N3CCOCC3)n2)cc1 was run?
A: Its growth is 93.1%.

Q: How did the growth turn out when COc1cc2oc(-c3cccc(NC(=O)c4cc(NC(=O)[C@H](C)NC(=O)OC(C)(C)C)ccc4C)c3)cc(=O)c2c(OC)c1OC was run?
A: Its growth is 67.7%.

Q: For CN1CCN(Cc2ccc(NC(=O)c3cncc(C#Cc4cnc5ccc(NC6CCOCC6)nn45)c3)cc2C(F)(F)F)CC1, which growth is on record?
A: Its growth is -93.8% (active).

Q: How did the growth turn out when O=C(Nc1ccc(Cl)cc1)Nc1nc2ccc([N+](=O)[O-])cc2s1 was run?
A: Its growth is -37.2% (active).

Q: How did the growth turn out when CCCCCCNC(=O)Oc1ccc(/C(=C(/C)c2ccc(OC)cc2)c2ccc(OCCN3CCCC3)cc2)cc1 was run?
A: The growth was 61.9%.

Q: With O=c1c2ccccc2nc(COc2ccccc2)n1/N=C/C=C/c1ccccc1 as the molecule, how does the growth read?
A: The growth was 101%.

Q: How did the growth turn out when CCCCCc1ccc(S(=O)(=O)N(C(C)=O)c2cccc(-c3csc(N(CCN4CCN(C)CC4)C(C)=O)n3)c2)cc1 was run?
A: Its growth is -59.2% (active).

Q: How did the growth turn out when O=C(NNc1nc2cc(F)c(F)cc2n2cccc12)c1ccncn1 was run?
A: The growth was 30.4%.

Q: With O=C(CCCCCCN1CC(=O)N2[C@@H](c3cccc(Cl)c3)c3[nH]c4ccccc4c3C[C@H]2C1=O)NO as the molecule, how does the growth read?
A: Its growth is 9.1% (active).

Q: With O=C(/C=C/c1cn(-c2ccccc2)nc1-c1ccc(Cl)cc1)c1cc2ccccc2oc1=O as the molecule, how does the growth read?
A: The growth was 95.7%.
